Assay outcomes (PubChem BioAssay)
Giardia killer – Small Molecules that selectively kill Giardia lamblia: qHTS; activity change, % at 7.66 µM, hits read low; Giardia lamblia trophozoite viability; AID 540267, 2011; actives 0.15% (n = 340,000); in the data active means activity change below about -80%; inconclusive means between about -30% and that limit;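 further: parasites exposed to compound for two days anaerobically before the ATP read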
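Trophozoite viability was measured as ATP-dependent luminescence, read 15-30 min after reagent addition. Before that, parasites at 100 cells/well were exposed to compounds for 48 h, anaerobically, at 37 deg C.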
TrxR1 inh – qHTS Assay for Inhibitors of Mammalian Selenoprotein Thioredoxin Reductase 1 (TrxR1): qHTS; Thioredoxin reductase 1, cytoplasmic (Rattus norvegicus), O89049; recombinant rTrxR1, NADPH fluorescence consumption, selenite substrate; Potency, µM (highest dose often 114 µM), without a hit: at the highest dose activity change, negative = inhibition, hits mostly inhibitors; actives 1% (n = 390,000); AID 588453, 2011; further: potency means the concentration at half of the fitted maximal effect; nearly all actives have a fitted effect of over 65% in size
Target sequence (O89049 whole entry, looked up): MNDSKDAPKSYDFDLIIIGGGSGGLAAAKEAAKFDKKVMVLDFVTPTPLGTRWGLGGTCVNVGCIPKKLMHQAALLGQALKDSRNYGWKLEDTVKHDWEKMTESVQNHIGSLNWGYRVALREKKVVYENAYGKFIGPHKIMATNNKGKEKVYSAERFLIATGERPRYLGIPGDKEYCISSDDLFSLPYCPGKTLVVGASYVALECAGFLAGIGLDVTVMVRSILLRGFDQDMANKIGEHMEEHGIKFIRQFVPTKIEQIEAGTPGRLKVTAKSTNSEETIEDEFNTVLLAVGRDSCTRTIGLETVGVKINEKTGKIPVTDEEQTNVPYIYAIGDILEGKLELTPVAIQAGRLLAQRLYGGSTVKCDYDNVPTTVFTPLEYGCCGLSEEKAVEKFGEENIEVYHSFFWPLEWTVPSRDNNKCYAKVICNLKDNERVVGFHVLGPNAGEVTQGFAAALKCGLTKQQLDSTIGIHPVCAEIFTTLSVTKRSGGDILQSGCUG
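Rat TrxR1 (90 nM in the dispensed reagent) was pre-reduced with 400 uM NADPH for 5 min at room temperature, then incubated with compound for 15 min. After 400 uM selenite was added, NADPH fluorescence (Ex 340/Em 450 nm) was followed for 8 min.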
GALK inhibitor – qHTS Assay for Inhibitors of Human Galactokinase (GALK); P51570; Purified GALK, Kinase-Glo residual ATP luminescence; Potency, µM (series often up to 57.5 µM), for inactives: top-dose activity change, negative = inhibition, usual class: inhibitors; actives 0.007% (n = 270,000); further: potency means the concentration at half of the fitted maximal effect
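5 nM enzyme, 35 uM ATP, 100 uM galactose, 20 mM HEPES pH8.0, 5 mM MgCl2; 1 h RT; residual ATP by Kinase-Glo Plus luminescence, qHTS format.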
TrxR1 substrate – qHTS Assay for Substrates of Mammalian Selenoprotein Thioredoxin Reductase 1 (TrxR1): qHTS. AID 588456, 2011. actives 0.01% (n = 390,000). purified TrxR1 substrate turnover, NADPH consumption readout. Potency, µM (highest dose often 114 µM), without a hit: top-dose activity change, negative = substrate turnover; further: potency means the concentration at half of the fitted maximal effect; nearly all actives have a fitted effect of over 50% in size
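Rat TrxR1, dispensed at 90 nM, was prereduced with 400 uM NADPH (final) for 5 min at ~22 deg C, then incubated with compound 15 min before 400 uM selenite. A first-read NADPH fluorescence drop versus no-compound background flagged substrates.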
KAT2A inh – qHTS Assay for Inhibitors of GCN5L2. actives 0.21% (n = 390,000). Histone acetyltransferase KAT2A (Homo sapiens), Q92830. GCN5L2 HAT assay, ThioGlo1 CoA-SH fluorescence. AID 504327, 2011. Potency, µM (top dose mostly 58.9 µM), for inactives: at the top dose activity change, negative = inhibition, most hits filed as inhibitors; further: potency means the concentration at half of the fitted maximal effect
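Enzyme at 20nM final was mixed with library compounds for 15 min at room temperature. Peptide H3(1-25) at 75uM, acetyl-CoA at 70uM and ThioGlo1 at 50uM were then added. Plates were read immediately and after 20 min (Ex340nm/Em540nm).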
Pin1 inhibitor – qHTS Assay to Find Inhibitors of Pin1; Peptidyl-prolyl cis-trans isomerase NIMA-interacting 1 (Homo sapiens), Q13526; Pin1 FP peptide displacement, HiFluor488, 10 min; Potency, µM (titrated, usually from 115 µM), without a hit: top-dose activity, negative = inhibition, most hits filed as inhibitors; actives 0.009% (n = 390,000); active means well fitted inhibition curve with a large enough effect in the polarisation, with a control signal flat, not every such curve was filed as active; inconclusive means small, poorly fitted or top-dose-only effect, or effect the other way, or a change in a side signal; inactive means no such curve, though single readings can be large or run the other way; the % refers to the polarisation; further: potency means the concentration at half of the fitted maximal effect
Target sequence (Q13526 whole entry, looked up): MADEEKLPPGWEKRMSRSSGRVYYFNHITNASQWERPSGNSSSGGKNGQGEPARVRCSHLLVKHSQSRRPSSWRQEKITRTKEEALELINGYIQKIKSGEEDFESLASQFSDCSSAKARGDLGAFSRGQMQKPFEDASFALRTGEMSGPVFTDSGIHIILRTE
Active calls of the source: *; ? = inconclusive; nt = not tested or not shown; [ ] = another dose, or the depositor's remark. The list is not random: actives were taken first. Their share in the collection is about 1.3%. Unless noted, the call rests on the fitted dose curve; in most records, active means well fitted curve in the direction sought with a large enough effect; inconclusive means small, poorly fitted or top-dose-only effect, or another doubt; inactive means no such curve, though single readings can be large; an effect the other way counts as inactive or inconclusive. On the % scale 0 is the no-effect control and ±100 the full control effect.

SMILES	Giardia killer	TrxR1 inh	GALK inhibitor	TrxR1 substrate	KAT2A inh	Pin1 inhibitor
CCOC(=O)CCSc1n[nH]c(=S)s1	5	-16%[11.4 µM]	1%	-9%	?	1%
O=C(NCCO)c1ccc2nc(-c3ccco3)c(-c3ccco3)nc2c1	4	8.9µM*	1%	-3%	-7%	nt
COC(=O)c1cc(NC(=O)c2c(-c3ccccc3)noc2C)ccc1N1CCOCC1	21	-2%	-1%	-3%	-2%	-9%
COc1ccc(-c2cc3ncc(C)n3c(Nc3ncccc3C(N)=O)n2)cc1OC	nt	24%[57.1 µM]	nt	63%[57.1 µM]	-15%	nt
COc1ccc(C2c3ccc(O)cc3Oc3ncn(Cc4ccco4)c(=N)c32)cc1 (stereo not given)	28	50µM*	0%	6%	0%	?
[O-][n+]1ccccc1SSc1cccc[n+]1[O-]	nt	nt	nt	nt	14µM*	nt
O=C(NCc1ccc2c(c1)OCO2)c1nc(S(=O)(=O)Cc2ccccc2)ncc1Cl	2	11µM*	-3%	3%	-10%	8%
CCOc1ccc(NC(=S)NC(=O)/C=C/c2ccco2)cc1	9	-8%[57.1 µM]	-4%	10%[57.1 µM]	?	3%
O=C(c1ccc(Cl)cc1)C(CN1CCCC1)c1ccccc1 (stereo not given)	18	35µM*	3%	9%	-3%	0%
CCc1cccc(NC(=O)CSc2ncc3c(n2)-c2ccccc2N(CC)S3(=O)=O)c1	nt	-5%[57.1 µM]	nt	-1%[57.1 µM]	27%	14%
O=C1C2C(c3ccccc3)CC=CC2C(c2cccc([N+](=O)[O-])c2)N1Cc1ccccc1 (stereo not given)	17	1%	nt	-7%	nt	5%
Cc1ccc2[nH]c(=O)c(CN(CCCO)Cc3nnnn3Cc3ccccc3)cc2c1	-3	20µM*	nt	5%	nt	10%
O=C(NCc1ccco1)/C(=C\c1ccco1)NC(=O)c1ccco1	2	50µM*	-1%	-8%	-8%	0%
COc1ccc([C@H]2[C@H](c3ccccc3)C(=O)N2Cc2ccccc2)cc1COc1ccc(NC(C)=O)cc1	nt	nt	nt	nt	nt	51%
Cc1ccc(C)c(N(C)S(=O)(=O)c2ccc3[nH]cc(C(=O)NC4CCCC4)c(=O)c3c2)c1	nt	8%[57.1 µM]	nt	-1%[57.1 µM]	-9%	2%
COc1ccc(N(Cc2cc(=O)[nH]c3ccccc23)C(=O)CCl)cc1	-19	6.3µM*	-6%	7%	2%	?
Cc1ccc(S(=O)(=O)CCC(=O)N(CCCN2CCOCC2)c2nc3ccccc3s2)cc1	-3	28µM*	nt	-2%	-2%	13%
CCOC(=O)Cc1csc(NC(=O)NC2(C(F)(F)F)Oc3ccc(Cl)cc3O2)n1 (stereo not given)	-1	8.9µM*	0%	8%[57.1 µM]	0%	3%
Cc1ccc(-n2c3c(c(=O)[nH]c2=O)C(NC(=O)C(C)(C)C)(C(F)(F)F)C(=O)N3)cc1 (stereo not given)	nt	-5%	nt	-3%	-5%	-3%
COc1cc(NC(=O)c2ccc([N+](=O)[O-])o2)ccc1NC(=O)c1cccs1	-102*	-55%	11%	-22%	-12%	-4%
CCCCn1nnc(NC(=O)c2ccc(-c3ccccc3[N+](=O)[O-])o2)n1	2	15%	3%	1%[57.1 µM]	-14%	-3%
COc1cccc(-c2n[nH]c(=S)n2Cc2ccco2)c1	4	40µM*	1%	-6%	6%	?
COC(CN(C(=O)CCl)C(C(=O)NC1CCCC(C)C1C)c1ccc(C)cc1)OC (stereo not given)	15	56µM*	-3%	-7%	2%	2%
CN(C(=O)c1cccc(NC(=O)Cc2cccc(NC(=O)C3CCN(C(=O)C4CCCCC4)CC3)c2)c1)C1CCC1	12	15%	nt	-2%	nt	1%
CC(=O)N1CCc2c(sc(NC(=O)c3ccc([N+](=O)[O-])o3)c2C#N)C1	-88*	?	7%	-21%	0%	?
SMILES	Giardia killer	TrxR1 inh	GALK inhibitor	TrxR1 substrate	KAT2A inh	Pin1 inhibitor
CC(C)Oc1cccc(-c2ccnc(N3CCC(C(N)=O)CC3)n2)c1	nt	nt	nt	nt	nt	-1%
Cc1cc(C)cc(OCC(=O)Nc2nc3c(s2)CC(C(C)(C)C)CC3)c1 (stereo not given)	nt	8%	nt	5%	1%	-2%
Cc1ccc(-c2csc(NC(=O)/C=C/c3ccco3)c2C(=O)O)cc1	-9	35µM*	2%	-6%	-22%	?
CC1=C(/C=C/C(C)=C/C=C/C(C)=C/CO)C(C)(C)CCC1	12	50µM*	nt	0%	nt	-7%
O=C(Nc1cc(C(F)(F)F)ccc1Cl)C(O)Cc1ccccc1 (stereo not given)	nt	nt	nt	nt	nt	-2%
O=C(CNC(=O)c1cc(-c2ccccc2)nn1-c1ccccc1)Nc1ccccc1Br	-8	6%	nt	7%	nt	28%
Cc1ccc(-c2nc(N)s[n+]2-c2ccccc2)cc1	-3	-13%	0%	-8%	6.3µM*	7%
CCCC(=O)N(C1CC(C)C(C#N)(C#N)C1(C#N)C#N)N(C)C (stereo not given)	-3	2.5µM*	1%	13%[57.1 µM]	-13%	3%
CCOc1ccc(N2C(=O)CC(N3CCN(c4ccc(Cl)cc4)CC3)C2=O)cc1 (stereo not given)	44	40µM*	4%	14%[2.29 µM]	-14%	-3%
CC(=O)/C=C(\C)Nc1ccc(-c2cnc(-c3ccccc3)o2)cc1	2	-14%	5%	51%	28µM*	-2%
CCOc1cc(-c2ccc(OC(=O)c3ccc(OC)cc3)c(OC)c2)cc(=O)c2c(C)oc(C)c12	nt	35µM*	nt	-3%	-25%	23%
CC(C)(C)OC(=O)N(CCc1ccccc1)Cc1cccc(OCc2cccc(NC(=O)c3ccccc3)c2)c1	8	29%	nt	-4%	nt	-1%
CCCCn1c(SCC(=O)N2CCCC2)nnc1-c1ccccc1	-5	89µM*	0%	-19%	4%	-1%
COc1ccc(-c2ccc(F)cc2)cc1C1C2C=CCC(C)C2C(=O)N1Cc1ccccc1 (stereo not given)	-22	2%	nt	1%	nt	2%
O=c1cc(-c2ccccc2)oc2cc(OCc3ccccc3)cc(O)c12	13	27%[57.1 µM]	-2%	-2%[57.1 µM]	0%	21%
CCc1ccc2occ(CC(=O)Nc3sc4c(c3C(=O)NCCOC)CCCC4)c2c1	nt	20%	nt	4%	-1%	-10%
Cn1c(=O)c([N+](=O)[O-])c(-n2ccnc2)c2ccccc21	9	10µM*	-2%	11%[57.1 µM]	-3%	2%
COc1ccc([N+](=O)[O-])c(S(=O)(=O)c2ccccc2)n1	-9	?	14%	1%[57.1 µM]	-2%	1%
